Data on 21 compounds can be found in PubChem BioAssay AID720526 (National Center for Advancing Translational Sciences (NCATS), 2013).

Results filed as inconclusive are left out. Where a call stands in place of a potency, no number is given. Activity calls are given as the source filed them. The call rests on the fitted dose curve; in most records, active means well fitted activation curve with a large enough effect; inconclusive means small, poorly fitted or top-dose-only effect; inactive means no such curve, though single readings can be large or run the other way.
Potency means the concentration at half of the fitted maximal effect.

The nature of this test: qHTS Assay for NPC1 Promoter Activators: Hit Validation Using Renila Luciferase Read-Out for NPC1. The conditions noted are these: Huh7 NPC1 promoter-luciferase reporter, luminescence, 24 h; series mostly up to 76.9 µM. In outline:
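Luciferase reporter read-out: promoter activation measured by luminescence after 10 min with detection reagent at room temperature. Cells were Huh7 with a stable NPC promoter-luciferase construct, treated 24 h at 37 deg C.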
A general note: qHTS replaces the single test concentration by a dilution series.
`CC(C)(C)C(=O)N/C(N)=N/c1nc2ccccc2o1`: the Potency entry is “inactive”.
To `CC(C)(C)C(=O)NC(=S)Nc1ccccc1F` belongs “inactive”; to `COc1ccc2oc(=O)c(C(=O)NC(C)c3ccccc3)cc2c1` (stereo unspecified), “inactive”; to `O=C(c1cccc(Oc2ccc([N+](=O)[O-])cc2)c1)N1CCOCC1`, “inactive”.
Regarding `COc1cccc(C(C(=O)NC2CCCC2)N(CCC(C)C)C(=O)CCC(=O)Nc2cc(C)on2)c1` (stereo unspecified), the Potency result is “inactive”.
Consider `Cc1nnc2n(c1=O)N=C(c1ccc(Cl)cc1)CS2`, for which the Potency entry is “inactive”.
To `O=C(NNC(=O)C1COc2ccccc2O1)c1ccccc1O` (stereo unspecified) belongs “inactive”; to `CCc1cc(C(=O)Nc2ccccc2)cs1`, “inactive”; to `O=C(COC(=O)c1ccc(-c2nnc(-c3ccccc3)o2)cc1)c1ccccc1`, “inactive”.
For the compound `CCOC(=O)CSc1nc2cc3c(cc2cc1C#N)OCO3`, the Potency entry is “inactive”.
On to `Cc1ccc(NC(=O)c2ncc(Cl)c(Cl)c2Cl)cc1C`, for which the Potency entry was “inactive”.
For the compound `Cn1c(SCc2ccccc2)nnc1-c1cnccn1`, the Potency entry is “inactive”.
For `Cc1ccc(C(=O)c2cncc(Br)c2)cc1`, the Potency result is “inactive”.
As to `O=C(CSc1nccn1Cc1ccco1)Nc1ccccc1F`, the Potency is 36.8 µM (active).
Then `O=C(C1COc2ccccc2O1)N1CCN(S(=O)(=O)c2ccccc2)CC1` (stereo unspecified), with “inactive”; and `COc1ccc(NC(=S)NNC(=O)c2cccs2)cc1`, with “inactive”; and `CC(C)CC(=O)N1CCN(c2ccc(NC(=O)c3ccco3)cc2)CC1`, with “inactive”.
`O=C(CSc1nnc(-c2ccccn2)o1)Nc1ccccc1Cl`: the Potency result is “inactive”.
For the compound `CCOCC(=O)Nc1c(C(=O)Nc2ccc3c(c2)OCCO3)oc2ccccc12`, the Potency entry was “inactive”.
To `CCC(=O)NC(=S)Nc1ccc(N2CCOCC2)cc1` belongs “inactive”; to `NC(=O)C1(NC(=O)[C@@H]2CC3(CC(c4cccc(NC(=O)[C@@H]5CCC(=O)N5)c4)=NO3)CN2C(=O)c2ccccc2)CC1` (stereo partly specified), “inactive”.
